Unmarked numbers belong to inactive results. Inconclusive results are not listed. Activity calls are given as the source filed them. Unless noted, the rule behind the calls is not given here.
Assays:
[1] = antimalarial activity against Dd2 strain (AID 2302;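 active = growth inhibition above 50% at the single 2 µM test dose, taken to imply half-maximal potency below 2 µM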;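 note: 0% = DMSO untreated growth and 100% = chloroquine plus artemisinin killed control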); settings: P. falciparum Dd2 in RBCs, LDH growth readout, 72 h; at 2 µM; hits give high values
[2] = human hepatoma cell viability loss – ATP luminescence, cytotoxicity control for P. falciparum antimalarial project, primary screen (AID 2303;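 active = inhibition above 50%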;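 note: 0% = DMSO wells and 100% = digitonin-killed cells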); settings: HepG2 viability, 24-48 h, at 10 µM, hits give high values
[3] = biological target: L-lactate dehydrogenase (Plasmodium falciparum (isolate CDC / Honduras)) (UniProt Q27743); test: PfLDH activity inhibition – cell lysate, 3D7 strain, counter-screen for P. falciparum growth inhibition project (AID 2304);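 note: 0% = vehicle and 100% = reference inhibitor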; settings: P. falciparum 3D7 crude extract, LDH APAD/NBT absorbance; at 2 µM; hits give high values
[4] = inhibition of 3D7 malaria parasite growth – strain 3D7 (AID 2306);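 note: 0% = DMSO wells and 100% = chloroquine plus artemisinin control wells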; settings: P. falciparum 3D7 erythrocytic growth, LDH absorbance, 72 h; at 2 µM; hits give high values
[5] = glutamate excitotoxicity neuroprotectants – cell-based, TUNEL DNA degradation staining, MNGlu (AID 1594); settings: motor neurons, glutamate-induced death, at 1 µM, hits give high values

L-lactate dehydrogenase (Plasmodium falciparum (isolate CDC / Honduras)), sequence (Q27743 whole entry, looked up): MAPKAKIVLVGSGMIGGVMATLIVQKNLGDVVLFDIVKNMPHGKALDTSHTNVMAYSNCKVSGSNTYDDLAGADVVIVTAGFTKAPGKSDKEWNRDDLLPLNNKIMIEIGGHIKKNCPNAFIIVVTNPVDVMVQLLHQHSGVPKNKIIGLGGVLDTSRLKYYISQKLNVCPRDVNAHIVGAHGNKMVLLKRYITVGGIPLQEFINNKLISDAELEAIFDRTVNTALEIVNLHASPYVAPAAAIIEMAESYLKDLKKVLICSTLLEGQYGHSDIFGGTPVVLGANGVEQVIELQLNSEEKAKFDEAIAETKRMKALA

SMILES: C[C@@H]1C[C@@H]([C@H](O)CC2CC(=O)NC(=O)C2)C(=O)[C@@H](C)C1
- growth inhibition [1]: 87% (active)
- inhibition [2]: 46%
- inhibition [3]: -5%
- growth inhibition [4]: 96% (active)

SMILES: CC(CCc1ccccc1)NC(C)C(O)c1ccc(O)cc1 (stereo not given)
- protection [5]: 40% (active)

From PubChem BioAssay
